Some test systems named below: SR leukemia; RPMI-8226 leukemia; OVCAR-8 ovarian; OVCAR-5 ovarian; OVCAR-4 ovarian; SK-OV-3 ovarian; IGROV1 ovarian; OVCAR-3 ovarian; HS 578T breast; NCI/ADR-RES ovarian; T-47D breast; BT-549 breast; MDA-MB-435 melanoma; SW-620 colon; MCF7 breast; HCT-116 colon; HCC-2998 colon; KM12 colon.
What all share (test): NCI-60 one-dose screen, 48 h (100 = growth as untreated, 0 = no growth, -100 = all killed)
Holding throughout (conditions): 10 µM unless noted

This is part of a sample that, as a whole, favours compounds with a hit. Of some 83,000 tested, about 20% had one in any assay.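 Cell lines were cultured in 96-well plates, exposed to a single compound concentration, and assessed for percent growth 48 hours later.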 Unmarked numbers belong to inactive results. Active and inactive are the calls of the source. How the source made its calls: active means growth percent below 10; inactive means the rest.

As for `CCc1cccc2c3c(sc12)C(c1ccc(Cl)cc1)C(C#N)=C(/N=C/c1ccc(Cl)cc1)O3` (centres undefined), the growth with SR leukemia was 13.9%; in the test with RPMI-8226 leukemia it was 8.79% (active); with OVCAR-8 ovarian, 28.1%; with OVCAR-5 ovarian, 32.9%; in the test with OVCAR-4 ovarian, 79.1%; with SK-OV-3 ovarian, 55.4%. For the same compound, the growth in the test on IGROV1 ovarian was 28.1%; with OVCAR-3 ovarian, -14.2% (active); in the test with HS 578T breast, 8.08% (active); in the test on NCI/ADR-RES ovarian, 5.33% (active); in the test with T-47D breast, 25.7%; with BT-549 breast, 51.7%. For the same compound, the growth in the test on MDA-MB-435 melanoma was -58.4% (active); in the test with SW-620 colon, 29.3%; with MCF7 breast it was 15.8%; with HCT-116 colon it was 22.2%; with HCC-2998 colon, 7.72% (active); with KM12 colon, 13.2%.
For `C=CCOc1cccc(/C=C2\SC(=S)N(C3CC(=O)N(c4ccc(Br)cc4)C3=O)C2=O)c1` (centres undefined), the growth is 93.7% in the test on SR leukemia; 96.4% with RPMI-8226 leukemia; 99.9% in the test with OVCAR-8 ovarian; 108% in the test with OVCAR-5 ovarian; 109% in the test on OVCAR-4 ovarian; 88% in the test with SK-OV-3 ovarian. The growth in the test on IGROV1 ovarian is 103%; in the test on OVCAR-3 ovarian, 108%; in the test on HS 578T breast, 106%; in the test on NCI/ADR-RES ovarian, 99.9%; with T-47D breast, 95.9%; in the test with BT-549 breast, 109%. In addition, the growth in the test on MDA-MB-435 melanoma was 109%; with SW-620 colon, 108%; with MCF7 breast, 90.7%; with HCT-116 colon it was 100%; with HCC-2998 colon it was 115%; in the test with KM12 colon, 97.6%.
Turning to `O=C(CCn1cc[n+](CC(=O)c2ccc(-c3ccccc3)cc2)c1)Nc1cccc2cccnc12`, the growth in the test on SR leukemia is 79.8%; with RPMI-8226 leukemia it was 34%; in the test with OVCAR-8 ovarian, 82.4%; in the test on OVCAR-5 ovarian, 91.7%; with OVCAR-4 ovarian, 24.6%; in the test with SK-OV-3 ovarian, 74.6%. Also, the growth in the test on IGROV1 ovarian was 36.4%; in the test on OVCAR-3 ovarian, 51.9%; in the test with HS 578T breast it was 71.3%; with NCI/ADR-RES ovarian it was 99.7%; in the test with T-47D breast it was 42.4%; in the test with BT-549 breast, 57.2%. Besides, the growth is 87.2% in the test on MDA-MB-435 melanoma; 85.8% in the test on SW-620 colon; 58% in the test with MCF7 breast; 84.5% in the test with HCT-116 colon; 68.4% with HCC-2998 colon; 42.9% in the test on KM12 colon.
Turning to `CC(=O)c1nnn(-c2c(C(=O)n3nc(C)cc3C)sc(=S)n2-c2ccccc2)c1C`, the growth in the test with SR leukemia is 109%; in the test on RPMI-8226 leukemia, 101%; in the test with OVCAR-8 ovarian it was 103%; in the test with OVCAR-5 ovarian it was 120%; with OVCAR-4 ovarian it was 100%; with SK-OV-3 ovarian it was 108%. For the same compound, the growth in the test with IGROV1 ovarian was 95.6%; in the test with OVCAR-3 ovarian, 115%; with HS 578T breast, 113%; with NCI/ADR-RES ovarian, 111%; in the test with T-47D breast, 113%; in the test with BT-549 breast, 92.2%. Moreover, the growth was 108% with MDA-MB-435 melanoma; 112% in the test with SW-620 colon; 89.2% in the test with MCF7 breast; 104% with HCT-116 colon; 114% in the test on HCC-2998 colon; 104% in the test with KM12 colon.
As for `CCNC(=O)Oc1ccc(/C(=C(/C)c2ccccc2)c2ccc(OCCN3CCCCCC3)cc2)cc1`, the growth with SR leukemia was 0.632% (active); with RPMI-8226 leukemia it was -32.8% (active); in the test with OVCAR-8 ovarian, 7.06% (active); in the test on OVCAR-5 ovarian, 35.1%; in the test with OVCAR-4 ovarian, 36.4%; in the test on SK-OV-3 ovarian it was 51.8%. Moreover, the growth in the test with IGROV1 ovarian is 32.9%; in the test on OVCAR-3 ovarian, 6.04% (active); in the test on HS 578T breast it was -12.8% (active); in the test on NCI/ADR-RES ovarian, 24.4%; in the test with T-47D breast, 2.6% (active); in the test on BT-549 breast it was -3.35% (active). The growth was -35.5% (active) in the test on MDA-MB-435 melanoma; -42.9% (active) in the test on SW-620 colon; 7% (active) with MCF7 breast; -78% (active) with HCT-116 colon; 25.3% in the test with HCC-2998 colon; 5.22% (active) in the test with KM12 colon.
On to `COc1cc(/C=C2\C(=O)Nc3cc(Cl)ccc32)ccc1OCc1ccc(F)cc1`, for which the growth in the test on SR leukemia is 97.5%; in the test with RPMI-8226 leukemia it was 113%; in the test with OVCAR-8 ovarian, 98.7%; with OVCAR-5 ovarian, 98.6%; in the test on OVCAR-4 ovarian, 83.2%; in the test with SK-OV-3 ovarian, 97.2%. For the same compound, the growth with IGROV1 ovarian was 72.7%; in the test with OVCAR-3 ovarian, 102%; in the test on HS 578T breast, 91.7%; with NCI/ADR-RES ovarian, 101%; in the test on T-47D breast, 94.1%; in the test on BT-549 breast it was 95.7%. Also, the growth was 103% in the test with MDA-MB-435 melanoma; 98.2% with SW-620 colon; 57.1% in the test on MCF7 breast; 92.9% in the test on HCT-116 colon; 96.8% with HCC-2998 colon; 102% with KM12 colon.
Regarding `CC(=O)C1=C(C)NC(NN)=NC1c1cccc(Cl)c1` (centres undefined), the growth with SR leukemia is 96.5%; in the test with RPMI-8226 leukemia, 99.7%; in the test with OVCAR-8 ovarian it was 103%; in the test with OVCAR-5 ovarian it was 99.4%; in the test on OVCAR-4 ovarian, 104%; in the test on SK-OV-3 ovarian, 102%. For the same compound, the growth with IGROV1 ovarian was 97.7%; with OVCAR-3 ovarian it was 123%; in the test on HS 578T breast it was 114%; in the test on NCI/ADR-RES ovarian, 107%; in the test on T-47D breast, 101%; in the test on BT-549 breast, 119%. The growth with MDA-MB-435 melanoma is 103%; in the test with SW-620 colon it was 108%; with MCF7 breast, 92.3%; in the test with HCT-116 colon, 105%; with HCC-2998 colon it was 127%; in the test with KM12 colon, 102%.
On to `NS(=O)(=O)c1ccc(Nc2nc(SCc3ccccc3)nc3ccccc23)cc1`, for which the growth in the test on SR leukemia was 33.6%; in the test with RPMI-8226 leukemia, 32.8%; in the test on OVCAR-8 ovarian, 60.6%; with OVCAR-5 ovarian, 83.3%; in the test on OVCAR-4 ovarian, 58%; with SK-OV-3 ovarian, 91.3%. Also, the growth was 90.9% with IGROV1 ovarian; 84.7% in the test with OVCAR-3 ovarian; 62.2% in the test on HS 578T breast; 102% with NCI/ADR-RES ovarian; 24.8% in the test with T-47D breast; 66.7% in the test on BT-549 breast. Also, the growth in the test on MDA-MB-435 melanoma was 76.8%; in the test with SW-620 colon it was 61%; in the test with MCF7 breast, 54.3%; in the test on HCT-116 colon, 53.2%; in the test on HCC-2998 colon it was 83%; in the test on KM12 colon, 27.8%.
